We go through 17 molecules from PubChem BioAssay (NCATS).

Molecules are shown by their SMILES. Inconclusive results are not listed. Unmarked numbers belong to inactive results. The call rests on the fitted dose curve; in most records, active means well fitted inhibition curve with a large enough effect; inconclusive means small, poorly fitted or top-dose-only effect; inactive means flat fitted curve, though single readings scatter.
On the % scale 0 is the no-effect control and ±100 the full control effect.

In the assay the target is Calcium and integrin-binding protein 1 (Homo sapiens) (UniProt Q99828). In words: Primary qHTS for Identification of Calcium Integrin Binding Protein 1 (CIB1) Competitor (AID 1508620).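 Further: GST tagged CIB1 binding a fluorescein labelled alphaIIb integrin peptide tracer; top concentration of the series differs between compounds.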 The note with it: CIB1-GST / FITC-alphaIIb peptide fluorescence polarization; series mostly up to 114 µM; activity change, negative = inhibition: at the top concentration. A digest of the protocol: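 Fluorescence polarization competition: CIB1-GST (1 uM final) preincubated with compound 15 min at room temperature, then FITC-labeled alphaIIb peptide (100 nM final) added for another 15 min. Polarization read at Ex 480/Em 540.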
Chain of Calcium and integrin-binding protein 1 (Homo sapiens) (Q99828 whole entry, looked up): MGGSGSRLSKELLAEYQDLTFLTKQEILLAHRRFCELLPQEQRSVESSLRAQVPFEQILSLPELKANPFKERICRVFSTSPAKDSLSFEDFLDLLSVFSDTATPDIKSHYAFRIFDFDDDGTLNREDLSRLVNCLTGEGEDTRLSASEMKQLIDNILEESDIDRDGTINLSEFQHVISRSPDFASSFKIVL
Background: In qHTS, concentration-response curves come from the screen itself.
Turning to `Cc1cccc(-n2cnc3cc(C(=O)N4CCCC(C(C)C)C4)ccc32)c1` (configuration not stated), the “activity change, negative = inhibition” value was -3.3%.
As for `Cc1ccc(CNc2ncnc3ccc(-c4oc(-c5ccccc5)nc4C)cc23)o1`, the “activity change, negative = inhibition” value was -7.71%.
To `Cc1cc2c(s1)c1cnn(Cc3ccccc3Cl)c(=O)c1n2C` belongs 4.23%; to `CC(C)c1ccccc1-c1ncc(N)c(NCc2ccc(-c3cccnc3)cc2)n1`, -2.2%; to `O=S1(=O)N=C(Oc2cccc3ccccc23)c2ccccc21`, -7.72%.
Turning to `O=C(Nc1cc(C(F)(F)F)ccc1Cl)[C@H](O)CCc1ccccc1`, the “activity change, negative = inhibition” value is 1.48%.
To `COc1ccc(C2Nc3ccccc3C(=O)N2CCCN(C)C)cc1COc1c(C)cc(NC(C)=O)cc1C` (configuration not stated) belongs -0.308%; to `COc1ccc(C(F)(F)F)cc1NC(=O)C(OC(=O)CNC(=O)c1ccccc1)c1ccccc1` (configuration not stated), 2.97%.
The same measure for `Cc1csc(CNc2ncnc3ccc(-c4cccc(Cl)c4)cc23)c1`: 1.23%.
To `COCCCc1cc(F)c(S(=O)(=O)N2CCN(S(=O)(=O)c3ccc4c(c3)OCCO4)CC2)cc1F` belongs 1.13%; to `N#Cc1ccc(-c2ccc(CNc3ccc(N4CCCCC4)cc3)o2)cc1`, -10.2%.
Take `Clc1ccccc1-c1nc(NCc2ccc(-c3cccnc3)cc2)c2ccccc2n1`: the “activity change, negative = inhibition” value was -2.98%.
`COc1ccc(-c2ccc3ncnc(NCCc4cnc[nH]4)c3c2)cc1OC`: the “activity change, negative = inhibition” value was -3.1%.
The same measure for `Cc1sc(C)c2c1C(=O)NS2(=O)=O`: 2.74%; for `Cc1cc(NS(=O)(=O)c2ccc(NS(=O)(=O)Cc3ccc(Cl)c(Cl)c3)cc2)no1`: -11.3%; for `N#Cc1cc(NC(=O)Nc2nnc(-c3ccncc3)s2)ccc1-c1ccc[nH]1`: -3.1%.
To `Nc1nc(NCc2ccc(-c3cccnc3)cc2)c2ccccc2n1` belongs 7.84%.
